We go through nine molecules from PubChem BioAssay (NCI).

This is part of a sample that, as a whole, favours compounds with a hit. Of some 79,000 tested, about 15% had one in any assay. Values without a mark were called inactive. Activity calls are given as the source filed them. No stated cut-off is given here; in the data, active means growth inhibition above about 70%; inactive means the rest.

Assay [1] in a line: NCI Yeast Anticancer Drug Screen. Data for the rad50 strain (AID 155).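 Further: 0% = growth of vehicle-only cultures of the same strain.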 The note with it: S. cerevisiae rad50 strain growth inhibition, active compounds read high. The procedure, abridged:
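A DNA repair-deficient yeast mutant serves as the test organism; compound-induced growth inhibition is calculated against vehicle-treated cells.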

The nature of assay [2]: NCI Yeast Anticancer Drug Screen. Data for the mec2-1 strain (AID 157). The note with it: S. cerevisiae mec2-1 strain, active compounds read high. The essentials:
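Readout is yeast growth inhibition, normalised to vehicle-treated controls, in the mec2-1 strain exposed to compound.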

Assay [3] in a line: NCI Yeast Anticancer Drug Screen. Data for the sgs1 mgt1 strain (AID 161).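 Further: 0% = growth of cultures given vehicle only.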 Particulars: S. cerevisiae sgs1 mgt1 strain, active compounds read high. The essentials: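 Growth of a repair-deficient yeast mutant was monitored after compound treatment and expressed as inhibition relative to vehicle-treated cultures.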
Assay [4] in a line: NCI Yeast Anticancer Drug Screen. Data for the cln2 rad14 strain (AID 165).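 Further: 0% = growth equal to vehicle treated cultures.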 Particulars: S. cerevisiae cln2 rad14 strain, active compounds read high. The essentials:
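Relative to vehicle controls, growth inhibition of compound-treated cln2 rad14 yeast was recorded.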

Assay [5] in a line: NCI Yeast Anticancer Drug Screen. Data for the bub3 strain (AID 167). The note with it: S. cerevisiae bub3 mutant strain, active compounds read high. The essentials: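 Inhibition values come from growth of compound-treated mutant yeast normalised to vehicle-treated controls.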
Assay [6] in a line: NCI Yeast Anticancer Drug Screen. Data for the mlh1 rad18 strain (AID 175). The note with it: S. cerevisiae mlh1 rad18 strain growth inhibition, active compounds read high. The procedure, abridged:
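Test agents were incubated with a yeast strain of defined genotype (DNA damage repair defect). Inhibition of growth was derived by comparison with vehicle-exposed cultures.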

Where [7] appears, read: at 5.0 µM (retest, dose inferred, filed as 0.5).
The mark [8] stands for this setting: at 50.0 µM (retest, dose inferred, filed as 5.0).

`COc1ccc(C2SC(C)C(=O)N2c2nc(-c3nc(-c4ccc(Cl)cc4)cs3)cs2)cc1` (configuration not stated): the growth inhibition in assay [1] (setting [7]) was 42%; in assay [1] (setting [8]) it was 86% (active); in assay [1] (at 50.0 µM), 45%; in assay [2] (setting [7]) it was 17%; in assay [2] (setting [8]), 99% (active); in assay [2] (at 50.0 µM), 39.9%. Further, the growth inhibition in assay [3] (setting [7]) was 5%; in assay [3] (setting [8]) it was 92% (active); in assay [3] (at 50.0 µM) it was 69.3%; in assay [4] (setting [7]), 4%; in assay [4] (setting [8]), 99% (active); in assay [4] (at 50.0 µM), 83.5% (active). For the same molecule, the growth inhibition in assay [5] (setting [7]) is -17%; in assay [5] (setting [8]) it was 99% (active); in assay [5] (at 50.0 µM) it was 27.3%; in assay [6] (setting [7]), 23%; in assay [6] (setting [8]), 99% (active); in assay [6] (at 50.0 µM), 77% (active).
Turning to `Cc1ccc(O)cc1CCCCO`, the growth inhibition is 2% in assay [1] (setting [7]); -4% in assay [1] (setting [8]); -7.45% in assay [1] (at 50.0 µM); 0% in assay [2] (setting [7]); -1% in assay [2] (setting [8]); -2.1% in assay [2] (at 50.0 µM). The growth inhibition is -1% in assay [3] (setting [7]); -2% in assay [3] (setting [8]); -3.55% in assay [3] (at 50.0 µM); -2% in assay [4] (setting [7]); 7% in assay [4] (setting [8]); 74.6% (active) in assay [4] (at 50.0 µM). Further, the growth inhibition was -11% in assay [5] (setting [7]); 0% in assay [5] (setting [8]); -5.95% in assay [5] (at 50.0 µM); 0% in assay [6] (setting [7]); -2% in assay [6] (setting [8]); -3.45% in assay [6] (at 50.0 µM).
With `CCC(c1ccc(OC)cc1)C(O)(CC)c1ccc(OC)cc1` (configuration not stated), the growth inhibition in assay [1] (setting [7]) is -4%; in assay [1] (setting [8]), 98% (active); in assay [1] (at 50.0 µM) it was 99% (active); in assay [2] (setting [7]), -7%; in assay [2] (setting [8]) it was 99% (active); in assay [2] (at 50.0 µM) it was 98.8% (active). The growth inhibition is -11% in assay [3] (setting [7]); 98% (active) in assay [3] (setting [8]); 98.4% (active) in assay [3] (at 50.0 µM); -10% in assay [4] (setting [7]); 99% (active) in assay [4] (setting [8]); 98% (active) in assay [4] (at 50.0 µM). The growth inhibition is 11% in assay [5] (setting [7]); 99% (active) in assay [5] (setting [8]); 98.9% (active) in assay [5] (at 50.0 µM); -3% in assay [6] (setting [7]); 98% (active) in assay [6] (setting [8]); 98.6% (active) in assay [6] (at 50.0 µM).
With `Cc1cc2c(c(C(N)=O)c1C)-c1cccc(F)c1C2=O`, the growth inhibition in assay [1] (setting [7]) is 4%; in assay [1] (setting [8]), 47%; in assay [1] (at 50.0 µM), 77.4% (active); in assay [2] (setting [7]), 4%; in assay [2] (setting [8]), 20%; in assay [2] (at 50.0 µM), 7.15%. The growth inhibition in assay [3] (setting [7]) was 20%; in assay [3] (setting [8]), 20%; in assay [3] (at 50.0 µM), 37.6%; in assay [4] (setting [7]), -1%; in assay [4] (setting [8]), 14%; in assay [4] (at 50.0 µM), 75.5% (active). The growth inhibition is 2% in assay [5] (setting [7]); 32% in assay [5] (setting [8]); 16% in assay [5] (at 50.0 µM); 1% in assay [6] (setting [7]); 32% in assay [6] (setting [8]); 90.5% (active) in assay [6] (at 50.0 µM).
As to `COc1ccc(NCCN(C)C)c2c(=O)c3ccccc3sc12`, the growth inhibition was 13% in assay [1] (setting [7]); 53% in assay [1] (setting [8]); 90.4% (active) in assay [1] (at 50.0 µM); 1% in assay [2] (setting [7]); 45% in assay [2] (setting [8]); 37.4% in assay [2] (at 50.0 µM). For the same molecule, the growth inhibition in assay [3] (setting [7]) is -1%; in assay [3] (setting [8]), 39%; in assay [3] (at 50.0 µM) it was 41.6%; in assay [4] (setting [7]), -3%; in assay [4] (setting [8]), 16%; in assay [4] (at 50.0 µM), -1.05%. For the same molecule, the growth inhibition in assay [5] (setting [7]) was -7%; in assay [5] (setting [8]) it was 0%; in assay [5] (at 50.0 µM), 50.2%; in assay [6] (setting [7]), -3%; in assay [6] (setting [8]), 43%; in assay [6] (at 50.0 µM) it was 69.4%.
Take `COc1ccc2c(c1)CC/C(=C\c1ccc(OCCN(C)C)cc1)C2=O`: the growth inhibition in assay [1] (setting [7]) is 12%; in assay [1] (setting [8]) it was 19%; in assay [1] (at 50.0 µM), 40.2%; in assay [2] (setting [7]), 2%; in assay [2] (setting [8]), 15%; in assay [2] (at 50.0 µM), 48.8%. Moreover, the growth inhibition in assay [3] (setting [7]) is 8%; in assay [3] (setting [8]), 33%; in assay [3] (at 50.0 µM) it was 44.8%; in assay [4] (setting [7]) it was 8%; in assay [4] (setting [8]) it was -3%; in assay [4] (at 50.0 µM), 15.4%. Further, the growth inhibition is 12% in assay [5] (setting [7]); 25% in assay [5] (setting [8]); 20.4% in assay [5] (at 50.0 µM); 6% in assay [6] (setting [7]); 28% in assay [6] (setting [8]); 57% in assay [6] (at 50.0 µM).
For `O=C1C=C(c2ccccc2)S(=O)(=O)c2c(O)cccc21`, the growth inhibition is 88% (active) in assay [1] (setting [7]); 100% (active) in assay [1] (setting [8]); 99.6% (active) in assay [1] (at 50.0 µM); 76% (active) in assay [2] (setting [7]); 100% (active) in assay [2] (setting [8]); 99.6% (active) in assay [2] (at 50.0 µM). For the same molecule, the growth inhibition in assay [3] (setting [7]) was 80% (active); in assay [3] (setting [8]) it was 100% (active); in assay [3] (at 50.0 µM), 99.5% (active); in assay [4] (setting [7]), 46%; in assay [4] (setting [8]) it was 99% (active); in assay [4] (at 50.0 µM) it was 99% (active). For the same molecule, the growth inhibition in assay [5] (setting [7]) is 71% (active); in assay [5] (setting [8]), 99% (active); in assay [5] (at 50.0 µM) it was 99.2% (active); in assay [6] (setting [7]), 94% (active); in assay [6] (setting [8]), 100% (active); in assay [6] (at 50.0 µM), 99.7% (active).
Take `O=C1C2=C(C(=O)c3cnccc31)C1C=CC2CC1` (configuration not stated): the growth inhibition in assay [1] (setting [7]) was 21%; in assay [1] (setting [8]), 71% (active); in assay [1] (at 50.0 µM), 49.1%; in assay [2] (setting [7]), 17%; in assay [2] (setting [8]), 69%; in assay [2] (at 50.0 µM), 31.2%. Further, the growth inhibition was 25% in assay [3] (setting [7]); 78% (active) in assay [3] (setting [8]); 10.2% in assay [3] (at 50.0 µM); 16% in assay [4] (setting [7]); 40% in assay [4] (setting [8]); 15.8% in assay [4] (at 50.0 µM). Also, the growth inhibition in assay [5] (setting [7]) was 27%; in assay [5] (setting [8]), 88% (active); in assay [5] (at 50.0 µM), 59.9%; in assay [6] (setting [7]), 40%; in assay [6] (setting [8]), 94% (active); in assay [6] (at 50.0 µM) it was 90.8% (active).
On to `COC(=O)C(=C(c1ccccc1)c1ccccc1)c1ccccc1`, for which the growth inhibition was 3% in assay [1] (setting [7]); -1% in assay [1] (setting [8]); 25.8% in assay [1] (at 50.0 µM); 0% in assay [2] (setting [7]); 4% in assay [2] (setting [8]); 23.1% in assay [2] (at 50.0 µM). For the same molecule, the growth inhibition is 4% in assay [3] (setting [7]); -1% in assay [3] (setting [8]); 52% in assay [3] (at 50.0 µM); 0% in assay [4] (setting [7]); 4% in assay [4] (setting [8]); 43.1% in assay [4] (at 50.0 µM). For the same molecule, the growth inhibition in assay [5] (setting [7]) was -2%; in assay [5] (setting [8]), -3%; in assay [5] (at 50.0 µM), 89.6% (active); in assay [6] (setting [7]), -3%; in assay [6] (setting [8]), 7%; in assay [6] (at 50.0 µM) it was 35.6%.
